Test results published in publication PMC4336329 (PLoS ONE, 2015).
The whole screen tested about 310,000 compounds, of which about 14,000 (4.5%) showed an effect of 50% or more. Effects have a minus sign here. This excerpt belongs to a sample that is enriched for strong results.

Each compound was assayed against human ether-à-go-go-related gene (hERG) potassium channel (human, UniProt Q12809) (assay: primary screen, population patch clamp on CHO cells stably expressing hERG; higher = less effect of the substance).
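Also: peak tail current of the secondary pulse compared with the same well before compound.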

human ether-à-go-go-related gene (hERG) potassium channel, sequence (Q12809 whole entry, looked up): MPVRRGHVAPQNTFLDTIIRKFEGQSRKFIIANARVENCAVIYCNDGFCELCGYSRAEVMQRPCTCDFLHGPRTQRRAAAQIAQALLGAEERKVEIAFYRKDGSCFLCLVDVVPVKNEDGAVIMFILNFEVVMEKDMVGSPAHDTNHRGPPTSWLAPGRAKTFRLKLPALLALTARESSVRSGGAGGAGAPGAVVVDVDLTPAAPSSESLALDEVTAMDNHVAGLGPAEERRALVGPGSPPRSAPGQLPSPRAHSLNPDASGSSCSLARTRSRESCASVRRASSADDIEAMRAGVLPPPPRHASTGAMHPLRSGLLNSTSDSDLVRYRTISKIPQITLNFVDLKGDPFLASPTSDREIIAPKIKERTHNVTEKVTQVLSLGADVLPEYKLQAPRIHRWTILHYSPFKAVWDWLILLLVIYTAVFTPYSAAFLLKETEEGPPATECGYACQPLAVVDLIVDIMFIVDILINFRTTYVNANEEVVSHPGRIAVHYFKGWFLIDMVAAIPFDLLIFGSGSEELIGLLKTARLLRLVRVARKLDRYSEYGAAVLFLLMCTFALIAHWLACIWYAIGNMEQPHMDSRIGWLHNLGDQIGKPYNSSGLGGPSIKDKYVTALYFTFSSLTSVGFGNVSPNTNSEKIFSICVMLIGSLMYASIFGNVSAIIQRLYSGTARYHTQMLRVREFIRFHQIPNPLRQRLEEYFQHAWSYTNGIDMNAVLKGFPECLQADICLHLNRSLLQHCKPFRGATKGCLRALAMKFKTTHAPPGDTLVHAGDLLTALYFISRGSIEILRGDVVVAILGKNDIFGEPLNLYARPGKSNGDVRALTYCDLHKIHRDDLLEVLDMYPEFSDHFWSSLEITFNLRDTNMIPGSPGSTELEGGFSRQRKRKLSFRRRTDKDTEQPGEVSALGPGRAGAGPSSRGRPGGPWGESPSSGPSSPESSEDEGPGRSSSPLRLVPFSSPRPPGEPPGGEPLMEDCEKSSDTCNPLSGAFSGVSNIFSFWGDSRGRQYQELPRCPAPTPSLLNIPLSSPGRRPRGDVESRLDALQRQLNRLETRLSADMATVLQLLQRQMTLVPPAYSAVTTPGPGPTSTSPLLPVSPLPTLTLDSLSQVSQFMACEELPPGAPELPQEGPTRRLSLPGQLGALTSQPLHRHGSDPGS

Compound	hERG current change (%, negative = inhibition) at 10uM [%]
CCOc1ccc(NC(=O)c2c(NC(=O)CN3CCCC3)sc3c2CCC3)cc1	-3.84
O=C(O)Cn1c(SCCOc2ccccc2)nc2ccccc21	0.876
CCO.N#CC1=C(N)Oc2c(oc(CO)cc2=O)C1c1ccccc1[N+](=O)[O-] (stereo not shown)	-1.44
COc1ccc(CNc2ccc3c(c2)nc(C)n3C)cc1OC	-17.1
CCC(C)[C@H](NC(=O)N1CC(=O)Nc2ccccc21)C(=O)N[C@H](C(=O)O)c1ccccc1 (stereo partly shown)	7.19
CCOC(=O)c1c(CS(=O)(=O)c2ccccc2)n(C)c2cc(Br)c(O)c(CN(C)C)c12	-50.4
O=C(c1ccc([N+](=O)[O-])cc1)N1CCN(c2ncc(Br)cn2)CC1	-32
CCN(CC)CCn1c(=N)n(CC(O)c2ccco2)c2ccccc21.Cl (stereo not shown)	-73.2
O=C(Nc1ccccc1)c1ccc(NCC2CCCO2)c([N+](=O)[O-])c1 (stereo not shown)	-2.42
Cc1cc(C(C)(C)C)ccc1OCC(=O)N/N=C\c1c(C)n(C)n(-c2ccccc2)c1=O	-66.3
CNC(=O)c1ccccc1Sc1ccccc1C#N	19.1
Cc1cccc(CN2CCN(c3nc4nonc4nc3NC3CC3)CC2)c1	-4.44
CSc1ccc(CN(C)C(=O)c2cc(=O)c3ccccc3o2)cc1	-71.4
Cc1cc(C(=O)CSc2nc(N)cc(=O)[nH]2)c(C)n1-c1ccc(OC(F)F)cc1	-1.41
C[C@H](NC(=O)[C@@H]1Cc2ccccc2CN1)C(=O)Nc1ccc2c(c1)OCCO2	3.18
Cn1c(=O)[nH]c(=O)c2c1nc(Br)n2CCCCSc1nc2ccccc2o1	-55.6
O=c1[nH]c(=S)n(Cc2ccc(F)cc2)c(O)c1C=NCC1CCCO1 (stereo not shown)	-61.9
COc1ccc(CN2CCC(=O)N([C@H](CO)Cc3ccccc3)CC2)cc1	-2.16
CCOC(=O)C(=CNc1ncccc1C)C(=O)OCC	1.51
Cc1cccc(-n2c(SCC(=O)NC3CCCC3)nnc2-c2ccoc2C)c1	-83.2
COc1ccccc1Cn1c(=S)[nH]c2ccccc2c1=O	32.7
COc1ccc(CC(=O)NCc2nnc(SCC(=O)Nc3ccc(OC)cc3)n2C)cc1	4.08
COC(=O)c1c(NC(=O)CCN2CCOCC2)sc2c1CCCC2	-26
CN(C)CCOC(=O)c1cn(Cc2ccccc2)c2ccccc12.Cl	-59.1

Compound	hERG current change (%, negative = inhibition) at 10uM [%]
CCOC(=O)N1CCN(C(=O)CSCC(=O)Nc2nc(-c3ccc(-c4ccccc4)cc3)cs2)CC1	-11.9
Cc1cccnc1NC(=O)c1ccc(Cl)c(S(=O)(=O)N2CCCC2)c1	-9.58
Cc1cccc(NC(=O)CN2C(=O)c3ccccc3C2=O)c1C	0.742
COc1ccc(-c2cc(C(=O)N3CCN(c4ccccc4)CC3)c3ccccc3n2)cc1	5.37
O=C(CNC(=O)CNC(=O)c1ccc(Cl)cc1Cl)NCc1cccc(Cl)c1	-1.95
C=CCn1c(=O)/c(=C\c2ccccn2)s/c1=C(/C#N)C(=O)NCC1CCCO1 (stereo not shown)	-3.51
Cc1cc(C)cc(NC(=O)C(c2ccccc2)N2CCN(CC(=O)NC3CC3)CC2)c1 (stereo not shown)	-28.3
Cc1cccc(CSc2nc3c(cc2C#N)CN(C)CC3)c1	-71.2
CCn1c(CNC(=O)c2ccc(OC)c(OC)c2)nnc1SCC(=O)c1ccc(OC)cc1	-0.747
Cc1cccc(Nc2nc(N)nc(CSC(=S)N3CCOCC3)n2)c1	-0.689
Cc1cc(=O)oc2ccc(OCC(=O)O)cc12	16.1
O=C(c1ccc(-n2c(SCc3cc(F)ccc3F)nc3ccccc3c2=O)cc1)N1CCOCC1	8.7
CCOc1ccc(C(=O)CCC(=O)NC(CC(C)C)C(=O)OC)cc1 (stereo not shown)	-2.17
O=C(CNC(=S)N(CCCN1CCOCC1)Cc1cccs1)N1CCCC1	3.09
Br.Cc1ccc(Cn2c(=N)n(CC(=O)c3ccc([N+](=O)[O-])cc3)c3ccccc32)cc1	-4.3
O=c1c2[nH]c3ccc(F)cc3c2ncn1CCCn1ccnc1	-61.1
OCC1(Cc2ccc(Cl)cc2)CCN(Cc2ccc(F)c(F)c2)CC1	-68.6
O=C(OCC(=O)N1CCN(C(=O)c2ccco2)CC1)c1ccccc1	10.4
CC(=O)c1cccc(OCC(O)CNCCc2ccc(Cl)cc2)c1 (stereo not shown)	-49
COc1ccccc1C(=O)C1CCCN(C(=O)c2cccc(Cn3cccn3)c2)C1 (stereo not shown)	-13
O=C(/C=C/c1ccc(Cl)c([N+](=O)[O-])c1)Nc1cccnc1	-17.3
CC1CN(C2CCN(C(=O)COc3ccc(Cl)cc3)CC2)CC(C)O1.O=C(O)C(=O)O (stereo not shown)	-38
COc1ccc(CNC(=O)COC(=O)c2ccc(C)c(S(=O)(=O)N3CCOCC3)c2)cc1OC	6.13
O=C(CN1CCN(C(=O)c2c(F)cccc2F)CC1)Nc1ccccc1C(F)(F)F	-20.9

Compound	hERG current change (%, negative = inhibition) at 10uM [%]
Br.CC1(C)OC(c2ccccc2)=C/C(=C/C=Nc2ccccc2)O1	-12.9
COc1ccc(/C=C(\NC(=O)c2ccc(OC)cc2)C(=O)N2CCCCC2)cc1	-3.21
Cn1c(-c2ccc3c(c2)OCO3)cnc1NC(=O)CCC(=O)NCCc1ccccc1	-6.98
CC(=O)Nc1ccc2c(c1)OCCOCCOc1cc(NC(C)=O)ccc1OCCOCCOCCO2	-2.81
CCOC(=O)N1CCN(Cc2nc3c(c(=O)n(C)c(=O)n3C)n2Cc2ccc(F)cc2)CC1	-36.2
Cc1ccc(C)c(NS(=O)(=O)c2ccc(-c3cnc(C4CC4)o3)cc2)c1	4.27
COc1ccc(NC(=O)CN(C)C(=O)c2cn(-c3ccccc3)nc2-c2ccc(Cl)cc2)cc1	12.1
O=C(CSc1ccc2nnc(-c3ccc(Cl)cc3)n2n1)N1CCCc2ccccc21	1.71
COc1cc(C(=O)NNC(=O)c2cc(C)[nH]n2)cc(OC)c1OC	18.8
COc1ccc(Cl)cc1NC(=O)NCC1CCN(C(=O)OC(C)(C)C)CC1	4.67
Cc1ccc(C2=NN(CC(=O)NCCC(C)C)C(=O)CC2)cc1	4.58
O=C(Nc1ccc(N2CCOCC2)c(Cl)c1)c1cccc(F)c1	-21.2
CC(C)n1c(N2CCN(CC(=O)Nc3ccc4c(c3)OCCO4)CC2)nc2ccccc21	-65.4
O=C(c1ccccc1)c1ccc(OCC(O)CN2CCCC2)cc1 (stereo not shown)	-45.3
Cc1ccc2c(c1)N(C(=O)CCC(=O)NCc1ccccn1)CC(C)O2 (stereo not shown)	-7.23
O=C(NCCc1ccc(F)cc1)C(=O)NCC1CCCN1S(=O)(=O)c1cccs1 (stereo not shown)	-57.6
CC(C)N(CCCNC(=O)CC1Oc2ccccc2NC1=O)Cc1ccccc1 (stereo not shown)	-26.3
COc1ccc(Cn2nnnc2C(c2cc3cc(C)ccc3[nH]c2=O)N2CCOCC2)cc1 (stereo not shown)	-50.2
Br.COc1ccc(-c2nc(NC3=NCCCCC3)sc2C)cc1	-26.6
CC(C)CCn1c(=O)c2c(nc3n2CCCN3Cc2ccccc2)n(C)c1=O	-37.7
O=C(c1ccc([N+](=O)[O-])cc1)N1CCN(c2ncccn2)CC1	-77.8
CCOc1ccc(CN2CCN(C(=O)c3cccc(F)c3)CC2)cc1.O=C(O)C(=O)O	-62
CS(=O)(=O)N1CCN(c2ccc(NC(=O)c3ccc(-c4ccc(Cl)cc4)o3)cc2)CC1	-10.6
CC(Oc1cccc(Cl)c1)C(=O)Nc1cc(S(=O)(=O)N2CCCCC2)ccc1N1CCOCC1 (stereo not shown)	-8.24

Compound	hERG current change (%, negative = inhibition) at 10uM [%]
CCN(CCCNC(=O)c1nn(C)c2c1CS(=O)(=O)c1ccccc1-2)Cc1ccccc1	-60.3
Oc1ccc(N=Nc2n[nH]c(-c3ccccc3)n2)cc1	9.94
Cc1ccc(C(=O)NCC2CCCN2S(=O)(=O)c2ccc(C)cc2)cc1 (stereo not shown)	-33.8
COc1ccc(N(Cc2cc3ccccc3[nH]c2=O)S(=O)(=O)c2ccccc2)cc1	2.91
COc1cc(NC(=O)COc2ccc(-n3ccnc3)cc2)cc(OC)c1	-51.3
O=S(=O)(Nc1ccc(F)cc1)N1CCCCCC1	-15.6
O=[N+]([O-])c1cccc2c(Cl)ccnc12	-0.808
Nc1nc(CN2CCN(c3ccccc3)CC2)nc(Nc2ccc(Cl)cc2)n1	-76
COc1ccc(C(=O)N2CCc3cc(OC)c(OC)cc3C2c2ccc(OC)c(OC)c2)cc1OC (stereo not shown)	1.43
COc1ccc(C2C(C#N)=C(N)N(N(C)C)C3=C2C(=O)CCC3)cc1 (stereo not shown)	9.88
CN(CCNC(=O)C1CCC(=O)N(Cc2cccc(F)c2)C1)CCc1ccccc1 (stereo not shown)	-46.3
CCn1c(CNC(=O)c2ccccc2F)nnc1SCC(=O)NC1CCCCC1C (stereo not shown)	31.8
Cc1nn(-c2ccccc2)c(N2CCCC2)c1C=O	2.49
O=S(=O)(NC1CCCCC1)c1cccc(-c2nnc(-c3ccccc3)o2)c1	-36.4
O=C1C2C3C=CC(C3)C2C(=O)N1c1n[nH]c(-c2cccnc2)n1 (stereo not shown)	11.1
Cc1ccc2nc(SCc3ccc([N+](=O)[O-])cc3)[nH]c2c1	-65.1
O=C(CCc1ccccc1)Nc1ncc([N+](=O)[O-])s1	2.96
CCOc1ccc(N(CC(=O)NCc2ccccc2)S(C)(=O)=O)cc1	-10.9
NNC(=O)c1ccc(COc2ccc([N+](=O)[O-])cc2)o1	-23.1
CN1CCN(c2ccc(NC(=O)c3ccc(-c4ccc(Cl)cc4)o3)cc2)CC1	11.5
Br.N=c1n(CC(=O)c2ccc([N+](=O)[O-])cc2)c2ccccc2n1Cc1ccccc1	-70.1
Cc1ccc(C(C)C)c(OCC(=O)OCC(=O)c2c(N)n(C)c(=O)n(C)c2=O)c1	3.36
